Reference: the supplement of paper PMC10849652
About 7,900 targets were measured; listed, in parts, are those with a hit and a random draw of the rest. About 0.6% of all pairs of compound and target were hits.

Tests used:
Experiment in all cases: log2 fold change, soluble protein after heating vs DMSO (PISA); higher = thermal stabilisation; K562 cells, 10 uM, 30 min; active = over 0.2 and 3.5 SD of the protein, either way, in both replicates (recomputed)
erlotinib = compound: C#Cc1cccc(Nc2ncnc3cc(OCCOC)c(OCCOC)cc23)c1 [erlotinib]
How it was run: (§1)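 K562 cells at 2×10^6 cells/mL were given 10 μM compound for 30 min. Aliquots then went through 3 min of heating across 48°C-58°C, were pooled, and were extracted in PBS with 0.5% NP-40 at 4°C, and the supernatant after 21,000xg for 90 min was quantified by TMTpro 16plex LC-MS/MS with channel sums equalised. Thermal stability relative to control samples, from duplicates, is given as log2 fold change.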

[1] = compound: C/C(=N\NC(=O)C1=CC(=CC=C1)S(=O)(=O)N2CCOCC2)/C3=C(C=CC(=C3)Cl)O
How it was run: as §1

[2] = compound: C1=CC(=C(C=C1Cl)C2=NC3=NC=CN=C3C(=N2)NC4=CC=NC=C4)F
How it was run: as §1

[3] = compound: C1=CC(=CC=C1C2=NC3=C(N2)C=C(C=C3)C(=O)N)OC4=CC=C(C=C4)Cl
How it was run: as §1

[4] = compound: C1=CC2=C(C=CC(=C2)/C=C\3/C(=O)NC(=NCC4=CC=CS4)S3)N=C1
How it was run: as §1

[5] = compound: C1=CC2=NC=CN=C2C=C1/C=C/3\C(=O)NC(=O)S3
How it was run: as §1

[6] = compound: C1=CC=C(C=C1)C2=NC(=C(N2)C3=CC=NC=C3)C4=CC(=C(C=C4)Cl)O
How it was run: as §1

[7] = compound: C1=CC=C2C(=C1)C3=NNC4=CC=CC(=C43)C2=O
How it was run: as §1

[8] = compound: C1CCN(C1)C(=O)NC2=CC=CC(=C2)NC3=NC=C(C(=N3)NCCC4=CN=CN4)Br
How it was run: as §1

[9] = compound: C1CN(CCC1(CC2=CC=C(C=C2)Cl)N)C3=NC=NC4=C3C=CN4
How it was run: as §1

Measured: log2 fold change

HMGN1 (UniProt P05114)
Chain of UniProt P05114 (P05114 whole entry, looked up): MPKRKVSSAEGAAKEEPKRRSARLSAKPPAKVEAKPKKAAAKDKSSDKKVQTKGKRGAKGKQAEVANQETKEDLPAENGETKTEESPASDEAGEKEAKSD
inactive: erlotinib -0.069 | [1] -0.114 | [2] -0.011 | [3] 0.066 | [4] -0.114 | [5] 0.045 | [6] -0.062 | [7] -0.059 | [8] 0.029 | [9] -0.028

GMEB2 (UniProt Q9UKD1)
inactive: erlotinib 0.003 | [1] 0.039 | [2] 0.168 | [3] 0.004 | [4] -0.009 | [5] 0.047 | [6] -0.022 | [7] -0.117 | [8] -0.105 | [9] 0.024

FASTKD1 (UniProt Q53R41)
inactive: erlotinib 0.207 | [1] 0.219 | [2] 0.142 | [3] -0.051 | [4] -0.072 | [5] -0.033 | [6] 0.281 | [7] 0.093 | [8] -0.108 | [9] -0.014

GLIPR2 (UniProt Q9H4G4)
inactive: erlotinib 0.039 | [1] 0.054 | [2] -0.035 | [3] 0.15 | [4] 0.023 | [5] -0.019 | [6] -0.062 | [7] -0.028 | [8] 0.045 | [9] -0.058

HAT1 (UniProt O14929)
inactive: erlotinib -0.048 | [1] 0.036 | [2] 0.044 | [3] 0.048 | [4] -0.075 | [5] -0.045 | [6] 0.03 | [7] 0.027 | [8] -0.055 | [9] 0.069

HMGB3 (UniProt O15347)
Chain of UniProt O15347 (O15347 whole entry, looked up): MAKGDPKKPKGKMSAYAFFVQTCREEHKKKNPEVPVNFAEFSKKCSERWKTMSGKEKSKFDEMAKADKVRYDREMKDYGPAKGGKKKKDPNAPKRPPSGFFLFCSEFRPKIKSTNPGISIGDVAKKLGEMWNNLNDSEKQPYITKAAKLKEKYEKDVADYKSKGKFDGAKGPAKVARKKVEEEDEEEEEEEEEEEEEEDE
active: [4] -0.267
inactive: erlotinib -0.037 | [1] -0.002 | [2] 0.047 | [3] 0.011 | [5] -0.042 | [6] 0.095 | [7] -0.006 | [8] -0.025 | [9] 0.023

GNL1 (UniProt P36915)
inactive: erlotinib 0.044 | [1] 0.046 | [2] 0.048 | [3] -0.028 | [4] 0.037 | [5] -0.004 | [6] 0.074 | [7] 0 | [8] 0.035 | [9] -0.055

GSR (UniProt P00390)
Chain of UniProt P00390 (P00390 whole entry, looked up): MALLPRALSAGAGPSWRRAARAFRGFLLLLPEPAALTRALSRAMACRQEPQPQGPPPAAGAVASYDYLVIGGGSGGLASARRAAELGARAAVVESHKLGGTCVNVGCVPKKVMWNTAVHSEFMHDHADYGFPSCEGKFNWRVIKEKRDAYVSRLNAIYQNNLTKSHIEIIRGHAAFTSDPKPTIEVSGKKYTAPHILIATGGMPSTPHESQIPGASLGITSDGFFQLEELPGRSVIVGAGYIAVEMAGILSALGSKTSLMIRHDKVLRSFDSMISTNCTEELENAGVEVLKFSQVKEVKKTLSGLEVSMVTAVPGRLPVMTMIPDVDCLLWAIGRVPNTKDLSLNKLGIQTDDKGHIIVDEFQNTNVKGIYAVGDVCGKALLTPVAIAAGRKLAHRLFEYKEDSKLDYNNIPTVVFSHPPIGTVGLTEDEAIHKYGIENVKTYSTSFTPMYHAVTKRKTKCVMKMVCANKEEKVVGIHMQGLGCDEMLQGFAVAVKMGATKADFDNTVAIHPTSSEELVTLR
inactive: erlotinib -0.099 | [1] 0.021 | [2] 0.071 | [3] 0.067 | [4] 0.023 | [5] 0.007 | [6] -0.026 | [7] -0.017 | [8] 0.011 | [9] 0.054

GCLM (UniProt P48507)
inactive: erlotinib -0.054 | [1] 0.199 | [2] 0.014 | [3] -0.019 | [4] -0.078 | [5] 0.088 | [6] -0.006 | [7] 0.064 | [8] -0.008 | [9] -0.035

FLNA (UniProt P21333)
inactive: erlotinib 0.022 | [1] 0.072 | [2] -0.002 | [3] -0.032 | [4] -0.022 | [5] 0.005 | [6] 0.013 | [7] -0.017 | [8] -0.018 | [9] -0.133

GALC (UniProt P54803)
Chain of UniProt P54803 (P54803 whole entry, looked up): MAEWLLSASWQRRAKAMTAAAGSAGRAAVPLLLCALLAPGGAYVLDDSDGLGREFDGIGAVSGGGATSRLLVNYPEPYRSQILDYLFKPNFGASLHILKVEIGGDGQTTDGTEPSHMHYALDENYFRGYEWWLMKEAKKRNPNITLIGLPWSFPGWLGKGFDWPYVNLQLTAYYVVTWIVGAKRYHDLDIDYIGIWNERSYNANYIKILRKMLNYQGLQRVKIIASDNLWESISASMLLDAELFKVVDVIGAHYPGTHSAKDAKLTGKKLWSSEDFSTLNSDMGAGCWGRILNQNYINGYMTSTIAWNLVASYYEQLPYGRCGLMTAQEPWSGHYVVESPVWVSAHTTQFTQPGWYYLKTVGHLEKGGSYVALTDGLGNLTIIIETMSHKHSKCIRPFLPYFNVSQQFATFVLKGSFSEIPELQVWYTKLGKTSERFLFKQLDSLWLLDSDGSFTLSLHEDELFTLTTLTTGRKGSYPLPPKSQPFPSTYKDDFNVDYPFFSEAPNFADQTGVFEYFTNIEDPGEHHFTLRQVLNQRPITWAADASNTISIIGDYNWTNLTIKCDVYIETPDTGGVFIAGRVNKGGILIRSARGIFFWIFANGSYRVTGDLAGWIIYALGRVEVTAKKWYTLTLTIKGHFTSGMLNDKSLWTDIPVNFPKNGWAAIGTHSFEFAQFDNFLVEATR
inactive: erlotinib -0.023 | [1] -0.002 | [2] -0.051 | [3] 0.041 | [4] 0.009 | [5] 0.028 | [6] -0.017 | [7] -0.011 | [8] -0.032 | [9] 0.08

HNRNPUL1 (UniProt Q9BUJ2)
Chain of UniProt Q9BUJ2 (Q9BUJ2 whole entry, looked up): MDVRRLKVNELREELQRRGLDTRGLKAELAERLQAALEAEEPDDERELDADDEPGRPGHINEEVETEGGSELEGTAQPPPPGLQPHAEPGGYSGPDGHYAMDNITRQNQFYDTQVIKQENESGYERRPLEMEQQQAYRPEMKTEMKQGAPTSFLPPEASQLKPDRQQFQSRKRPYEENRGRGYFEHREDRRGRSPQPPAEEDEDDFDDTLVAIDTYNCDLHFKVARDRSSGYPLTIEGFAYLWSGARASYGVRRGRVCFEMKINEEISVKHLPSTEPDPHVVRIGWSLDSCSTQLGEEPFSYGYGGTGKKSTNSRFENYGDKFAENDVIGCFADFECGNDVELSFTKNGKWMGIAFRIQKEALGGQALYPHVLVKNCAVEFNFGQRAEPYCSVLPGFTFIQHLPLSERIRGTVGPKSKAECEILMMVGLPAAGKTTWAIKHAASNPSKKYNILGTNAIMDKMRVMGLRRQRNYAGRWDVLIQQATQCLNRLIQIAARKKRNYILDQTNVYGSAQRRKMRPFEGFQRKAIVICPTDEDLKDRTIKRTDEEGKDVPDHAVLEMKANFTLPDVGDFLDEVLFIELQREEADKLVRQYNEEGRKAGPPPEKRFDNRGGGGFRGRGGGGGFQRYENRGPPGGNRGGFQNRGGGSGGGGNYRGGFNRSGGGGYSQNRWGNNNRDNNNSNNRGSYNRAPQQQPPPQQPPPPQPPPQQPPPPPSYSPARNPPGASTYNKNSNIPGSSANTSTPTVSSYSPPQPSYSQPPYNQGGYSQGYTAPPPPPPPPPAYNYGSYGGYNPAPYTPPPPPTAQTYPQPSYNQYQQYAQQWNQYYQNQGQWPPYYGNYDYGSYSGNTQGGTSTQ
inactive: erlotinib 0.022 | [1] -0.009 | [2] 0.018 | [3] -0.012 | [4] 0.001 | [5] -0.01 | [6] 0.004 | [7] 0.014 | [8] 0.029 | [9] -0.048

HIP1R (UniProt O75146)
inactive: erlotinib 0.017 | [1] 0.034 | [2] 0.024 | [3] 0.005 | [4] 0.054 | [5] 0.013 | [6] 0.018 | [7] 0.033 | [8] -0.004 | [9] -0.005

GTF2E1 (UniProt P29083)
inactive: erlotinib 0.067 | [1] 0.145 | [2] 0.046 | [3] -0.002 | [4] 0.094 | [5] 0.007 | [6] 0.025 | [7] 0.039 | [8] -0.076 | [9] 0.017

FKBP3 (UniProt Q00688)
inactive: erlotinib -0.001 | [1] 0.014 | [2] 0.061 | [3] -0.012 | [4] 0.013 | [5] -0.004 | [6] -0.028 | [7] -0.001 | [8] -0.007 | [9] -0.017

FIS1 (UniProt Q9Y3D6)
Chain of UniProt Q9Y3D6 (Q9Y3D6 whole entry, looked up): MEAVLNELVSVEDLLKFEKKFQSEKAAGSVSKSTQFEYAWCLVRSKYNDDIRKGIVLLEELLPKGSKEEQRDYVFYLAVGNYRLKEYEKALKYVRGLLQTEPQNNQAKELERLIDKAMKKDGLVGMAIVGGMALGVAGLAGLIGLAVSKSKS
inactive: erlotinib 0.013 | [1] 0.066 | [2] 0.015 | [3] 0.01 | [4] -0.034 | [5] 0.024 | [6] -0.025 | [7] 0.02 | [8] -0.06 | [9] 0.09

HEXB (UniProt P07686)
Chain of UniProt P07686 (P07686 whole entry, looked up): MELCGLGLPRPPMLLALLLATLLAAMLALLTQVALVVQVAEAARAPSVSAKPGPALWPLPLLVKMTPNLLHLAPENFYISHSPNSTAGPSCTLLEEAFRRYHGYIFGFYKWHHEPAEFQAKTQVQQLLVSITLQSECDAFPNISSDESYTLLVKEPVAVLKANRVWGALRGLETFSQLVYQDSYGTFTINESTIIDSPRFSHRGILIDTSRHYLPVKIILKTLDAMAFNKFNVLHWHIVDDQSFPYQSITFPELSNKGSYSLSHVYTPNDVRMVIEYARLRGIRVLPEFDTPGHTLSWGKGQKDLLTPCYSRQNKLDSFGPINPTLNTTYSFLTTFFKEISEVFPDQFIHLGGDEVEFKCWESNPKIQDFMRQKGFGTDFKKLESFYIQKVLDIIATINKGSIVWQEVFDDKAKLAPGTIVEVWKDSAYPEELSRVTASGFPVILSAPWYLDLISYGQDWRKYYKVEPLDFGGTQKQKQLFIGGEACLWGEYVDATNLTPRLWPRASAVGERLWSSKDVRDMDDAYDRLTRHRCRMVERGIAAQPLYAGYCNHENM
inactive: erlotinib -0.004 | [1] 0.002 | [2] 0.01 | [3] 0.003 | [4] -0.002 | [5] 0.017 | [6] 0.017 | [7] -0.01 | [8] 0.008 | [9] 0.026

HIKESHI (UniProt Q53FT3)
Chain of UniProt Q53FT3 (Q53FT3 whole entry, looked up): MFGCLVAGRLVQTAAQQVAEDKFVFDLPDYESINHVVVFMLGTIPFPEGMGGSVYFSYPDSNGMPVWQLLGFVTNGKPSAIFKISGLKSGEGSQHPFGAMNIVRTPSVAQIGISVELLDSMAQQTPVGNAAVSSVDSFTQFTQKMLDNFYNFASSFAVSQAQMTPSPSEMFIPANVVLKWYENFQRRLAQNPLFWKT
inactive: erlotinib 0.004 | [1] 0.1 | [2] 0.017 | [3] 0.003 | [4] 0.073 | [5] 0.02 | [6] -0.002 | [7] -0.03 | [8] -0.056 | [9] 0.009

FEN1 (UniProt P39748)
inactive: erlotinib 0.126 | [1] 0.098 | [2] 0.091 | [3] 0.026 | [4] 0.172 | [5] 0.003 | [6] 0.118 | [7] 0.026 | [8] 0.007 | [9] -0.068

HOMER1 (UniProt Q86YM7)
Chain of UniProt Q86YM7 (Q86YM7 whole entry, looked up): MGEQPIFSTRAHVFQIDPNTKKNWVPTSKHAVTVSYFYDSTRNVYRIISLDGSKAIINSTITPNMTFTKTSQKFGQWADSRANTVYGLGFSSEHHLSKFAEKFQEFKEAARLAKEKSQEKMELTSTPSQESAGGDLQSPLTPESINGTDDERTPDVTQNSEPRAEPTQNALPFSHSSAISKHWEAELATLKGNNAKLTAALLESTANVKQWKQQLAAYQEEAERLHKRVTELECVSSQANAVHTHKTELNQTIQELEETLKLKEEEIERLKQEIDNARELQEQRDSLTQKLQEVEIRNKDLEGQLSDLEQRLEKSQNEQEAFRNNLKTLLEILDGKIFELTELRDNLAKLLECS
inactive: erlotinib -0.103 | [1] -0.015 | [2] -0.05 | [3] 0.016 | [4] 0.021 | [5] 0.074 | [6] -0.057 | [7] -0.015 | [8] 0.062 | [9] -0.011

HDAC6 (UniProt Q9UBN7)
inactive: [1] 0.033 | [2] -0.007 | [3] -0.007 | [4] 0.041 | [5] -0.164 | [6] 0.033 | [7] 0.07 | [8] -0.043 | [9] 0.115
active: erlotinib 0.43

GNS (UniProt P15586)
inactive: erlotinib -0.033 | [1] -0.003 | [2] 0.005 | [3] 0.004 | [4] 0.028 | [5] 0.026 | [6] 0.03 | [7] -0.04 | [8] 0.023 | [9] 0.061

GDE1 (UniProt Q9NZC3)
inactive: erlotinib 0.014 | [1] 0.065 | [2] 0.055 | [3] 0.019 | [4] -0.047 | [5] 0.05 | [6] -0.029 | [7] -0.023 | [8] 0.003 | [9] 0.13

FBXO7 (UniProt Q9Y3I1)
inactive: erlotinib 0.039 | [1] 0.033 | [2] 0.014 | [3] -0.055 | [4] 0.033 | [5] -0.038 | [6] 0.001 | [7] -0.014 | [8] 0.005 | [9] 0

GLB1 (UniProt P16278)
inactive: erlotinib -0.082 | [1] 0.038 | [2] 0 | [3] -0.006 | [4] 0.018 | [5] -0.028 | [6] 0.013 | [7] -0.011 | [8] 0.017 | [9] -0.009

GABARAPL1 isoform 2 (UniProt Q9H0R8)
Chain of UniProt Q9H0R8 (Q9H0R8 whole entry, looked up): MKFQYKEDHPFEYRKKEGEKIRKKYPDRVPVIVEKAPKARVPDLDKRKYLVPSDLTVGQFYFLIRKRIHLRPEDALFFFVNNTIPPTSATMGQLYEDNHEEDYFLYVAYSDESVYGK
inactive: erlotinib 0.071 | [1] -0.012 | [2] -0.023 | [3] -0.029 | [4] 0.074 | [5] -0.033 | [6] -0.001 | [7] 0.02 | [8] -0.02 | [9] 0.016

GLUD2 (UniProt P49448)
inactive: erlotinib 0.009 | [1] -0.028 | [2] 0.028 | [3] 0.036 | [4] 0.003 | [5] -0.011 | [6] 0.03 | [7] 0.027 | [8] -0.005 | [9] -0.009

GGT7 (UniProt Q9UJ14)
Chain of UniProt Q9UJ14 (Q9UJ14 whole entry, looked up): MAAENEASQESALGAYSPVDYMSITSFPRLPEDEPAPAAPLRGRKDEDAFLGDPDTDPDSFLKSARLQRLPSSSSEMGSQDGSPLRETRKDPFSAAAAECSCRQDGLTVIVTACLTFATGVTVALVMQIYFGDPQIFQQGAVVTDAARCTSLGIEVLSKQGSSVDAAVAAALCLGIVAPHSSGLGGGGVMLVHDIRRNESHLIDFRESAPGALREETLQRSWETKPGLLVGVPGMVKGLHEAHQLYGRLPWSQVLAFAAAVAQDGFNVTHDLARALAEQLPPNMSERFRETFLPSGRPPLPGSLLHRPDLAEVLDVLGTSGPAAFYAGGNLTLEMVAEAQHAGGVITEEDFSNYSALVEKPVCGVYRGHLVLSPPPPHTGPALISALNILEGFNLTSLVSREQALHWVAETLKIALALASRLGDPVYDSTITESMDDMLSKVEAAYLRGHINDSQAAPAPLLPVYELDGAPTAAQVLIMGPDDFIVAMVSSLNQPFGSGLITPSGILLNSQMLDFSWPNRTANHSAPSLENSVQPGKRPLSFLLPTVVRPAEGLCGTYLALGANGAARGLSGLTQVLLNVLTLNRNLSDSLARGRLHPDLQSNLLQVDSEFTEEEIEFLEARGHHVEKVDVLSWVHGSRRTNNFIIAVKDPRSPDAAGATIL
inactive: erlotinib 0.012 | [1] -0.006 | [2] 0.084 | [3] -0.027 | [4] -0.001 | [5] -0.004 | [6] -0.018 | [7] -0.01 | [8] -0.035 | [9] 0.062

FKBP4 (UniProt Q02790)
Chain of UniProt Q02790 (Q02790 whole entry, looked up): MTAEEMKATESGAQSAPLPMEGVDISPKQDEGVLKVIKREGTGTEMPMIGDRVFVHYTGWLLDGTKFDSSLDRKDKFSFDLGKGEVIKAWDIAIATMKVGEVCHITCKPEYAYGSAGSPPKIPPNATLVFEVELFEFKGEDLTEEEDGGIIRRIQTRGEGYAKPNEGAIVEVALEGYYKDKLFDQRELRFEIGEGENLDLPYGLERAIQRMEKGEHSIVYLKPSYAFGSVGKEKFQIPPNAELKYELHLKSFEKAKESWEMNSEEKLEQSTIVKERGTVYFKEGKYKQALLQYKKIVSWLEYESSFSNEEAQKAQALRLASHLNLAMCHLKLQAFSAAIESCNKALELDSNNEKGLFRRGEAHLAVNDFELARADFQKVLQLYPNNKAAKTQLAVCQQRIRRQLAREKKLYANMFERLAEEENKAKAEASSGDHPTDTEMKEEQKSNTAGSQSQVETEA
inactive: erlotinib -0.04 | [1] 0.07 | [2] 0.055 | [3] -0.042 | [4] 0.017 | [5] 0.007 | [6] 0.036 | [7] 0.047 | [8] 0.016 | [9] -0.033

HNRNPUL2 (UniProt Q1KMD3)
inactive: erlotinib -0.054 | [1] -0.08 | [2] -0.138 | [3] -0.015 | [4] -0.057 | [5] 0.012 | [6] -0.056 | [7] -0.014 | [8] 0.011 | [9] -0.102
